From PubChem BioAssay (NCI) come the findings set out here.

Structures are written as SMILES. About 83,000 compounds went through this panel and 20% of them were active in at least one assay; those are over-represented in the sample as a whole.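 Compound tested at a single concentration for 48 hours in 96-well plates; a percent growth value below 10 was scored as active.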 A number with no mark means an inactive call. Activity calls are given as the source filed them.

What all share (assay): NCI-60 one-dose screen, 48 h (100 = growth as untreated, 0 = no growth, -100 = all killed)
One experiment has as its system NCI-H23 lung. Particulars: 10 µM unless noted.
For a further experiment, the system named is NCI-H226 lung. Particulars: 10 µM unless noted.
Another experiment relates to NCI-H322M lung. Particulars: 10 µM unless noted.
For the next experiment, the system named is NCI-H460 lung. Particulars: 10 µM unless noted.
The next experiment has as its system HOP-92 NSCLC. Particulars: 10 µM.
In another experiment the test system is NCI-H522 lung. Particulars: 10 µM.
The subject of the next experiment is A549/ATCC NSCLC. Particulars: 10 µM unless noted.
The test system of a further experiment is 786-0 renal. The note with it: 10 µM unless noted.
The subject of the next experiment is COLO 205 colon. The note with it: 10 µM unless noted.
The subject of another experiment is DU-145 prostate. The note with it: 10 µM unless noted.
The next experiment has as its system K-562 leukemia. The note with it: 10 µM unless noted.
For another experiment, the system named is MALME-3M melanoma. The note with it: 10 µM unless noted.
A further experiment relates to MDA-MB-231 breast. The note with it: 10 µM unless noted.
In a further experiment the test system is RXF 393 renal. The note with it: 10 µM unless noted.
The subject of another experiment is SF-268 CNS. The note with it: 10 µM unless noted.
The subject of a further experiment is SF-295 CNS. The note with it: 10 µM unless noted.
A further experiment has as its system SF-539 CNS. Particulars: 10 µM unless noted.
The subject of a further experiment is UACC-257 melanoma. Particulars: 10 µM unless noted.
The subject of the next experiment is M14 melanoma. The note with it: 10 µM unless noted.

In the case of `C=CCSc1nnc(COc2ccc3c(C)c(Cc4ccccc4)c(=O)oc3c2C)o1`, the growth in the experiment with NCI-H23 lung is 102%; in the experiment with NCI-H226 lung, 95%; with NCI-H322M lung, 99.2%; in the experiment with NCI-H460 lung it was 103%; in the experiment with HOP-92 NSCLC it was 100%; in the experiment on NCI-H522 lung, 81.8%. In addition, the growth was 101% in the experiment on A549/ATCC NSCLC; 102% with 786-0 renal; 117% in the experiment with COLO 205 colon; 106% in the experiment with DU-145 prostate; 96.2% in the experiment with K-562 leukemia; 108% in the experiment with MALME-3M melanoma. The growth with MDA-MB-231 breast is 104%; with RXF 393 renal, 114%; in the experiment with SF-268 CNS it was 101%; in the experiment with SF-295 CNS, 99.9%; with SF-539 CNS it was 101%; with UACC-257 melanoma, 102%. The growth in the experiment on M14 melanoma was 102%.

On to `CC(=O)c1cc(Nc2cc(C)nc(N)n2)cc(C(C)=O)c1`, for which the growth is 83.2% in the experiment on NCI-H23 lung; 101% in the experiment on NCI-H226 lung; 107% in the experiment on NCI-H322M lung; 104% in the experiment on NCI-H460 lung; 71.9% with HOP-92 NSCLC; 99.8% in the experiment on NCI-H522 lung. In addition, the growth in the experiment with A549/ATCC NSCLC was 116%; in the experiment on 786-0 renal, 95.3%; in the experiment on COLO 205 colon, 117%; in the experiment on DU-145 prostate it was 91.3%; in the experiment with K-562 leukemia, 81.3%; in the experiment on MALME-3M melanoma it was 45.3%. The growth in the experiment with MDA-MB-231 breast was 106%; with RXF 393 renal it was 108%; in the experiment with SF-268 CNS, 99.8%; in the experiment on SF-295 CNS, 114%; in the experiment with SF-539 CNS it was 91.2%; in the experiment with UACC-257 melanoma, 103%.

In the case of `Cc1nc(N)sc1C(=O)NCCO`, the growth in the experiment on NCI-H23 lung is 106%; in the experiment with NCI-H226 lung, 97.2%; with NCI-H322M lung, 127%; in the experiment on NCI-H460 lung it was 115%; in the experiment on HOP-92 NSCLC, -17.9% (active); with NCI-H522 lung it was 34.5%. Further, the growth in the experiment on A549/ATCC NSCLC was 111%; in the experiment on 786-0 renal it was 129%; with COLO 205 colon, 126%; with DU-145 prostate it was 105%; in the experiment with K-562 leukemia it was 145%; in the experiment with MALME-3M melanoma, -3.05% (active). Further, the growth with MDA-MB-231 breast is 101%; in the experiment on RXF 393 renal, 106%; in the experiment with SF-268 CNS, 98.6%; in the experiment with SF-295 CNS, 108%; with SF-539 CNS, 105%; with UACC-257 melanoma, 110%. In addition, the growth in the experiment with M14 melanoma is 112%.

On to `CC(O)C(N)=O` (stereo not drawn), for which the growth with NCI-H23 lung is 95.6%; in the experiment on NCI-H226 lung, 102%; in the experiment with NCI-H322M lung, 108%; in the experiment with NCI-H460 lung, 105%; in the experiment on HOP-92 NSCLC, 101%; in the experiment on NCI-H522 lung it was 102%. Also, the growth was 109% in the experiment on A549/ATCC NSCLC; 98.8% with 786-0 renal; 104% in the experiment on COLO 205 colon; 109% in the experiment on DU-145 prostate; 101% with K-562 leukemia; 105% in the experiment with MALME-3M melanoma. For the same compound, the growth in the experiment with MDA-MB-231 breast was 114%; in the experiment on RXF 393 renal it was 107%; with SF-268 CNS, 103%; in the experiment with SF-295 CNS it was 95%; with SF-539 CNS, 94.7%; with UACC-257 melanoma, 112%. Besides, the growth with M14 melanoma is 97.9%.

On to `C[C@H]1C[C@@H](n2cnc3c(N)nccc32)[C@H](O)[C@@H]1O`, for which the growth is 128% in the experiment with NCI-H23 lung; 105% in the experiment with NCI-H226 lung; 110% in the experiment with NCI-H322M lung; 80.8% in the experiment with NCI-H460 lung; 83.3% with HOP-92 NSCLC; 151% in the experiment with NCI-H522 lung. In addition, the growth in the experiment on A549/ATCC NSCLC is 98.6%; in the experiment with 786-0 renal it was 95.6%; in the experiment on COLO 205 colon it was 109%; in the experiment on DU-145 prostate, 84%; in the experiment with K-562 leukemia, 69.6%; in the experiment on MALME-3M melanoma it was 110%. Moreover, the growth in the experiment with MDA-MB-231 breast is 89.9%; with RXF 393 renal it was 7.03% (active); in the experiment on SF-268 CNS, 97.9%; with SF-295 CNS it was 96.5%; with SF-539 CNS it was 67.9%; in the experiment on UACC-257 melanoma, 89.3%.

For `Cc1nc2c(nnn2-c2ccccc2)c2nc(-c3ccccc3)oc(=O)c12`, the growth in the experiment on NCI-H23 lung is 109%; in the experiment on NCI-H226 lung it was 99.8%; in the experiment on NCI-H322M lung, 103%; in the experiment on NCI-H460 lung it was 116%; with HOP-92 NSCLC it was 107%; with NCI-H522 lung, 105%. The growth in the experiment with A549/ATCC NSCLC was 116%; in the experiment on 786-0 renal, 101%; in the experiment on COLO 205 colon, 115%; in the experiment with DU-145 prostate it was 117%; in the experiment with K-562 leukemia, 106%; in the experiment on MALME-3M melanoma it was 115%. Further, the growth in the experiment with MDA-MB-231 breast was 109%; in the experiment with RXF 393 renal, 109%; in the experiment on SF-268 CNS, 108%; with SF-295 CNS it was 101%; in the experiment with SF-539 CNS, 97.7%; with UACC-257 melanoma, 123%. Further, in the experiment on M14 melanoma, the growth was 102%.

As to `O=C1C(=O)c2ccccc2C(O)=C1CCCc1ccc(C2CCCC2)cc1`, the growth was 36.5% in the experiment on NCI-H23 lung; 36.8% with NCI-H226 lung; 37.9% in the experiment with NCI-H322M lung; 9.54% (active) with NCI-H460 lung; 78.2% in the experiment on HOP-92 NSCLC; 39.2% in the experiment with NCI-H522 lung. Also, the growth in the experiment with A549/ATCC NSCLC is 37.9%; in the experiment with 786-0 renal, 43.8%; with COLO 205 colon it was 54.7%; with DU-145 prostate, 40.5%; with K-562 leukemia, 19.2%; in the experiment with MALME-3M melanoma, 84%. The growth in the experiment with MDA-MB-231 breast is 56.5%; in the experiment with RXF 393 renal, 57.9%; in the experiment on SF-268 CNS it was 47.6%; in the experiment with SF-295 CNS it was 27.3%; in the experiment on SF-539 CNS, 22.9%; in the experiment on UACC-257 melanoma it was 40.7%.

Regarding `CCCC(=O)NNc1[nH]c(-c2ccc(OC)cc2)cc1C(=O)OCC`, the growth is 95.4% in the experiment with NCI-H23 lung; 104% with NCI-H226 lung; 35.2% in the experiment on NCI-H322M lung; 120% with NCI-H460 lung; 72.9% with HOP-92 NSCLC; 91.1% with NCI-H522 lung. The growth was 110% with A549/ATCC NSCLC; 96.6% in the experiment on 786-0 renal; 1.42% (active) with COLO 205 colon; 104% in the experiment on DU-145 prostate; 49.1% with K-562 leukemia; 52% in the experiment on MALME-3M melanoma. Also, the growth with MDA-MB-231 breast is 87.4%; in the experiment on RXF 393 renal, 107%; with SF-268 CNS it was 118%; in the experiment with SF-295 CNS, 93.7%; with SF-539 CNS, 92.7%; with UACC-257 melanoma, 105%.
